Screening results as filed in PubChem BioAssay.
Compounds with a hit are over-represented: about 2.8% of the library has one in this group of screens.
CF NFkB inh – cystic fibrosis NF-kB activation inhibition; KKLEB NF-kB-GFP reporter, PAF-induced, GFP fluorescence overnight; inhibition, % at 5 µM; 0.86% of 360,000 active;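 active = at least 50% inhibition at 5 µM, scaled per plate between neutral and stimulator controls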;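 note: PAF is a Pseudomonas aeruginosa culture filtrate used as stimulus; plate controls were PAF-stimulated DMSO wells for no effect and unstimulated DMSO wells for full effect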
KKLEB cytotox – reduces viability of KKLEB cystic fibrosis airway cells. KKLEB CF airway cells viability, ATPlite luminescence, overnight; hits give low values; cells stimulated with P. aeruginosa culture filtrate. activity change (cytotoxicity), % at 5 µM. AID 602141. 0.36% of 360,000 active;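 active = corrected activity change at or below -50% at 5 µM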
Shn3 3UTR inh – reduces Shn3 3'UTR luciferase signal in osteoblasts. inhibition, % at 12.5 µM. Clone20 osteoblast Shn3 3'UTR firefly luciferase, 24 h. AID 588674. 0.52% of 360,000 active;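 active = mean inhibition of at least 75% with every replicate also reaching 75%; inconclusive = mean inhibition at least 75% but some replicate below; inactive = mean inhibition below 75%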;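 note: 0% = median of neutral control wells and 100% = pilot-screen positive control compound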
Peg3 prom inh – reduces Peg3 promoter-driven luciferase expression in HeLa. 1.7% of 360,000 active. inhibition, % at 20 µM. AID 588405. HeLa PEG-Prom luciferase reporter, luminescence, overnight;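 active = inhibition of at least 50% at 20 µM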
TRPM1 prom inh – inhibitors of MITF-driven TRPM1 promoter in melanoma cells; SK-MEL-5 TRPM1 promoter luciferase, 24 h; inhibition, % at 12.5 µM; 0.83% of 330,000 active;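 active = mean inhibition across replicates of 60% or more, whatever share of single replicates reaches that level; inconclusive = some that reach 60%, reason not given; inactive = mean inhibition across replicates below 60%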
HIF-2a inh – HIF-2a inhibition; 786-0 RCC cells HIF-2a reporter, luciferase luminescence, overnight; inhibition, % at 18.8 µM; 0.72% of 360,000 active; AID 624352;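 active = inhibition of the luminescence signal of 40% or more relative to plate controls, in a single-dose primary screen at 18.75 µM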
CF NFkB conf – confirmation of cystic fibrosis induced NF-kB inhibitors; shares compounds with CF NFkB inh; KKLEB CF airway cells, PAF-induced NF-kB-GFP fluorescence, overnight; inhibition, % at 5 µM; 64% of 1,300 active; AID 602472; in the data active = inhibition above about 40%;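 note: stimulus PAF is a Pseudomonas aeruginosa filtrate and not platelet activating factor; plate controls were DMSO wells with stimulus for no effect and unstimulated DMSO wells for full effect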
Mdm2 MdmX conf – confirmation of inhibitors of human Mdm2/MdmX interaction, set 2. inhibition, % at 8 µM. SaOS-2 split-luciferase Mdm2/MdmX complementation, luminescence. shares compounds with HIF-2a inh. 99% of 740 active;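 active = mean inhibition of the luminescence signal across two replicates at or above 26 percent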
Target sequence (O15151 whole entry, looked up): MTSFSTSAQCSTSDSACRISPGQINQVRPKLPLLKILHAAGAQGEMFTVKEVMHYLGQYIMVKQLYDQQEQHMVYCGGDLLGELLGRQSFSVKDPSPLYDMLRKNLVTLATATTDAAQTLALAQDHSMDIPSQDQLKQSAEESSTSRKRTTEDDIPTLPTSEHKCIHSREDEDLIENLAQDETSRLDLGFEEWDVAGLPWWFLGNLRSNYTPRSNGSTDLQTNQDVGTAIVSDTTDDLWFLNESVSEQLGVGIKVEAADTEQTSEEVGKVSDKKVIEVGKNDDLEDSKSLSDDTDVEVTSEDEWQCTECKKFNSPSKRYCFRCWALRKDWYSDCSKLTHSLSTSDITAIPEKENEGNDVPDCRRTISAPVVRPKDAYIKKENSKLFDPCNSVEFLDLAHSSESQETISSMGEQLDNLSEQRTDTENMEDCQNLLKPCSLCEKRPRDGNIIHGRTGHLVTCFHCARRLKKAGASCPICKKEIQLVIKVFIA
Target sequence (Q00987 whole entry, looked up): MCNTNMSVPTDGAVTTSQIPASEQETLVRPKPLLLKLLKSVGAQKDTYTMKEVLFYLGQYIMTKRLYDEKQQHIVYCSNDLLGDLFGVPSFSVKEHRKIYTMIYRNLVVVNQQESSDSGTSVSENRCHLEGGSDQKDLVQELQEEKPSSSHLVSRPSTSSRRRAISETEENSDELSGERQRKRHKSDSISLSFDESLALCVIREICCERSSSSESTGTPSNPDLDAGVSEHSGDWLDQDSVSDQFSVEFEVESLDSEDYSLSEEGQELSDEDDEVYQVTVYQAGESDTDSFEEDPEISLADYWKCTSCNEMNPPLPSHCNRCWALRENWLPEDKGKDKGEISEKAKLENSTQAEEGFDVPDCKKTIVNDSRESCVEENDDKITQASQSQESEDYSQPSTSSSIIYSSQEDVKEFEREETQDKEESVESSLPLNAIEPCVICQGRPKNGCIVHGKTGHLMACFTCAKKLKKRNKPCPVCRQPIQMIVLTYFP
HIF-2a conf – confirmation of HIF-2a inhibitors. AID 651580. 786-0 RCC cells, HIF-2a luciferase reporter luminescence, overnight. inhibition, % at 18.8 µM. shares compounds with HIF-2a inh. 56% of 1,800 active;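 active = mean inhibition across four replicates of at least 40 percent at the single tested concentration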
HIF-1a cs – counter-screen for HIF-2a inhibitors: HIF-1a inhibition in MiaPaCa-2 cells | shares compounds with HIF-2a inh | MiaPaCa-2 HIF-1a luciferase reporter, desferoxamine, overnight | inhibition, % at 18.8 µM | 72% of 1,800 active | AID 651589;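 active = mean inhibition of the reporter signal across four replicates at the single tested dose of 50% or more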
Numbers without * were called inactive; ? = inconclusive; / = not tested or not shown.

SMILES	CF NFkB inh	KKLEB cytotox	Shn3 3UTR inh	Peg3 prom inh	TRPM1 prom inh	HIF-2a inh	CF NFkB conf	Mdm2 MdmX conf	others
N#Cc1cc2ccncc2c2ccccc12	6	-22	10	11	/	22	/	/
Cc1cccn2cc(COc3ccc(-c4ccccc4)cc3)nc12	-24	9	50	-210	-55	-399	/	/
Brc1ccccc1/C=N/N1CCCCC1	-19	12	-16	0	-4	45*	/	/	HIF-2a conf=-19;HIF-1a cs=-7
Cn1nnc(NC(=O)c2cccc([N+](=O)[O-])c2)n1	2	-2	-15	-14	14	21	/	/
COc1cc(/C=C2\SC(=O)N(CCNC(=O)c3sc4cc(F)ccc4c3Cl)C2=O)cc(OC)c1OC	55*	-42	15	7	-6	17	67*	/
Cc1cccc(NC(=O)c2cccc(NC(=O)c3ccco3)c2)c1	9	-20	-11	-38	-2	-50	/	/
CCS(=O)(=O)c1ncc(Cl)c(C(=O)Nc2ccccc2OC)n1	85*	-36	97*	104*	41	93*	96*	/	HIF-2a conf=1;HIF-1a cs=99*
O=C(C(=O)N1CCN(C(=O)OCc2ccccc2)CC1)c1cccs1	/	/	/	/	/	-3	/	/
COc1ccc(-c2cc3nc(NCCCN(C)C)n(C)c(=O)c3s2)cc1OC	-18	3	-5	-24	/	-15	/	/
O=C1C(C2=NC(C(=O)O)C3C(=O)N(c4ccc(Cl)cc4)C(=O)C23)=C(O)c2ccccc21 (stereo not given)	16	-5	-3	0	-1	1	/	/
Cc1cc2nc(-c3ccco3)c(Cc3cccc(Cl)c3)n2c(C)c1Br	/	/	/	/	/	2	/	/
Cc1cc(-n2c(SCC(=O)NCCC3=CCCCC3)nc3n[nH]c(C)c3c2=N)ccc1Cl	22	-8	65	45	56	17	/	/
Cc1csc(=O)n1CC(=O)Nc1nc2ccccc2s1	1	3	-28	-19	12	-27	/	/
O=Cc1ccc(C(=O)OCC(=O)NC(=O)Nc2ccccc2F)cc1	-29	4	0	-3	14	-18	/	/
COC(=O)c1cc(=O)n(Cc2ccc(OC)c(OC)c2)c(=Nc2ccc(F)cc2)s1	54*	-21	17	81*	16	70*	-86	/	HIF-2a conf=68*;HIF-1a cs=102*
CCOc1ccc(Nc2ncnc3ccc([N+](=O)[O-])cc23)cc1	75*	-14	9	12	-7	15	87*	87*
COc1cccc(-n2nc(C#N)c(Cl)cc2=O)c1	106*	-34	96*	108*	91*	96*	15	104*
Cc1cccc(CS(=O)(=O)Cc2ccc(C(=O)NC(C)c3ccccc3)o2)c1 (stereo not given)	3	4	-1	19	-5	2	/	/
O=S(=O)(CC(CN1CCCC1)N1CCCC1)c1ccc2ccccc2c1 (stereo not given)	62*	-31	15	80*	76*	22	86*	103*
COc1ccc(CNC(=O)c2nc(S(=O)(=O)Cc3ccccc3)ncc2Cl)cc1	90*	-20	92*	104*	67*	91*	71*	/	HIF-2a conf=63*;HIF-1a cs=35
O=C(Nc1ccncc1)c1c(Cl)cccc1Cl	64*	-14	-1	6	17	41*	71*	/	HIF-2a conf=7;HIF-1a cs=14
COc1ccc(-n2c(C)c(C(C)=O)c3cc(O)ccc32)cc1	69*	-6	6	7	1	13	86*	87*
CCOc1ccc(OCc2cccc(C(=O)N3CCCC3)c2)cc1	-29	4	-31	-145	29	-36	/	/
c1ccc(-c2cn(-c3ccccc3)c3ncnc(N4CCCCC4)c23)cc1	27	-14	6	40	3	26	/	/
CCCCOc1ccc(C(=O)NCC(=O)N2CCN(C(=O)c3ccco3)CC2)cc1	-5	26	-6	-10	8	0	/	/
SMILES	CF NFkB inh	KKLEB cytotox	Shn3 3UTR inh	Peg3 prom inh	TRPM1 prom inh	HIF-2a inh	CF NFkB conf	Mdm2 MdmX conf	others
CC1CCN(CC(CS(=O)(=O)c2ccc([N+](=O)[O-])cc2)N2CCC(C)CC2)CC1 (stereo not given)	96*	-42	-29	108*	84*	93*	88*	103*	HIF-2a conf=24;HIF-1a cs=107*
Cc1ccc(SCC(=O)OCC(=O)N(CC(C)C)c2c(N)n(Cc3ccccc3)c(=O)[nH]c2=O)cc1C	15	6	-4	21	10	12	/	/
CCOCCCNC(=O)/C(C#N)=C/c1cc(OC)c(O)c([N+](=O)[O-])c1	10	-28	-7	10	9	18	/	/
COc1cc(C(=O)OC(C)C(=O)NC2CCCCC2C)c([N+](=O)[O-])cc1OC (stereo not given)	2	-13	-12	16	-8	10	/	/
COc1ccc(-c2cc(=O)oc3cc(OC(=O)C4CCCCC4)c(Cl)cc23)cc1	88*	-16	20	16	-2	16	93*	91*
CCCCCCCNC(=O)C1(CC2CC(c3ccc(Cl)cc3)=NO2)CCN(C(=O)c2cc(OCC)c(OCC)c(OCC)c2)CC1 (stereo not given)	11	1	10	12	23	5	/	/
Cn1c(SC2=CS(=O)(=O)c3ccccc32)nc2ccccc21	91*	-27	46	99*	65*	91*	98*	/	HIF-2a conf=-9;HIF-1a cs=77*
COc1ccc(C2c3ccc4ccccc4c3Oc3ncn(CCN4CCOCC4)c(=N)c32)cc1OC (stereo not given)	22	-15	25	20	33	18	/	/
Cc1cc(N2CCOCC2)c2c(N)c(Br)cc(C)c2n1	66*	-6	10	13	0	22	97*	/
Cc1cc(C)nc(Nc2cccc(Cl)c2)n1	9	-10	-7	-48	-42	-50	/	/
C=CC(=O)Nc1cccc(Oc2ncnc3[nH]cc(-c4cnc5ccccc5c4)c23)c1	87*	-3	32	42	31	14	79*	100*
COc1ccc(-c2cc(C(F)(F)F)nc(S(=O)(=O)CCCC(=O)Nc3cccnc3Cl)n2)cc1OC	93*	-41	96*	106*	79*	-21	88*	/
COc1ccc(Br)cc1[C@H]1[C@H]2C=CC[C@@H](C)[C@@H]2C(=O)N1Cc1ccccc1	47	-30	7	22	-17	44*	/	/	HIF-2a conf=33;HIF-1a cs=46
